# Screening data deposited in PubChem by National Center for Advancing Translational Sciences (NCATS).
# JMJD2A Tudor: inhibitors of human JMJD2A Tudor domain; Potency, µM (top dose mostly 114 µM), without a hit: at the highest dose activity change, negative = inhibition, hits mostly inhibitors; 390,000 compounds, 4.4% hits; O75164; AlphaScreen JMJD2A-Tudor / H3K4me3 peptide binding; note: % is set by controls: 0 for no effect and ±100 for the full control effect; nearly all actives have a fitted effect of over 50% in size
# TDP1 block: TDP1 (human) enzyme inhibition. Q9NUW8. recombinant TDP1, AlphaScreen DNA substrate cleavage. Potency, µM (doses to about 130 µM), without a hit: top-dose activity change, negative = inhibition, actives largely listed as inhibitors. 350,000 compounds, 0.28% hits. AID 485290; note: % is set by controls: 0 for no effect and ±100 for the full control effect; nearly all actives have a fitted effect of over 40% in size
#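 Recombinant human Tdp1 (E. coli-expressed, 1 nM final) preincubated with compounds 15 min at room temperature, then 5'-biotin/3'-phosphotyrosine-FITC DNA substrate (15 nM final) added for 5 min. AlphaScreen beads (10 ug/ml final) added 10 min; cleavage lowers signal.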
# BAZ2B block: blocks human BAZ2B | Q9UIF8 | AlphaScreen BAZ2B-H3K14Ac peptide displacement | Potency, µM (series often up to 114 µM), inactives show at the top dose activity change, negative = inhibition, usual class: inhibitors | 360,000 compounds, 4.4% hits; note: % is set by controls: 0 for no effect and ±100 for the full control effect; nearly all actives have a fitted effect of over 60% in size
#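 AlphaScreen luminescence quantifies BAZ2B engagement of H3K14Ac peptide; the protein and biotinylated peptide are both at 50 nM final, buffer PBS pH 7.4 with 0.01% Tween-20, all steps at room temperature.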
# Sfp PPTase inh: inhibitors of Bacillus subtilis Sfp phosphopantetheinyl transferase | Biochemical Sfp PPTase activity, qHTS | Potency, µM, for inactives: largest response in the series, negative = inhibition, hits mostly inhibitors | 310,000 compounds, 3.5% hits | AID 1490;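 note: the enzyme is Sfp with the accession as filed and its product quenches rhodamine fluorescence; 0% = enzyme reaction without inhibitor and -100% = no enzyme wells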
#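 After 15 min at room temperature with compound, 15 nM Sfp received 5 uM rhodamine-CoA plus 12.5 uM BHQ-2-ybbR (50 mM Hepes pH 7.6, 10 mM MgCl2). Rate came from the fluorescence difference over 30 min, ex 525/em 598 nm.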
# HP1b chromo inh: HP1-beta chromodomain-methylated histone interaction inhibition. P83916. AlphaScreen HP1-beta / biotin-H3K9me3 peptide binding. Potency, µM (doses to about 114 µM), inactives show at the highest dose activity change, negative = inhibition, hits mostly inhibitors. 390,000 compounds, 0.56% hits. AID 540317; note: nearly all actives have a fitted effect of over 70% in size
#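 HP1-beta protein (50 nM final) preincubated 30 min at room temperature with biotinylated H3(1-18)K9me3 peptide (50 nM) in PBS pH 7.4, 0.01% Tween-20, then compound added for 30 min. AlphaScreen streptavidin donor/nickel chelate acceptor beads (10 ug/mL final), 30 min dark, luminescence read.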
# G9a inh: inhibitors of human histone lysine methyltransferase G9a | G9a H3K9 monomethylation, AlphaScreen, 2 h | Potency, µM (doses to about 102 µM), for the others: at the highest dose activity, negative = inhibition, actives largely listed as inhibitors | 350,000 compounds, 8.8% hits | AID 504332 | Q96KQ7; note: % is set by controls: 0 for no effect and ±100 for the full control effect; nearly all actives have a fitted effect of over 75% in size
#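 Readings reflect AlphaScreen signal from monomethyl-H3K9 antibody detection. HMT at 20 nM; substrate b-H3K9 500 nM; cofactor SAM 20 uM; 2 h RT reaction; compounds tested as titrations in qHTS with 15 min preincubation.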
# Active calls of the source: *; ? = inconclusive; / = no result given; ! = a repeat was not active; [ ] = remark or other dose. In the library only some 12% were active in any assay of this set; here they are far more common. Calls come from the whole dose curve; as a rule, active = well fitted curve in the direction sought with a large enough effect; inconclusive = small, poorly fitted or top-dose-only effect, or another doubt; inactive = no such curve, though single readings can be large; an effect the other way counts as inactive or inconclusive. Potency is the fitted concentration of half-maximal effect.
SMILES,JMJD2A Tudor,TDP1 block,BAZ2B block,Sfp PPTase inh,HP1b chromo inh,G9a inh
COc1ccc(S(=O)(=O)c2cc3cc(C(C)(C)C)cc(O)c3oc2=O)cc1,?,6.9%,25.1µM*,/,-16.8%,15.8µM*
CCN(CC)c1ccc(/C=N/NC(=S)NC)c(O)c1,44.7µM*,5.4%,39.8µM*,-8.2%,?,?
S=C(NC1CCCCC1)N1CCc2[nH]c3ccccc3c2C1,-19.4%,7.0%,-7.5%,10.3%,0.8%,24.4%[12.7 µM]
CC(C)(C)c1ccc(OCCCNCc2ccccc2)cc1,3.55µM*,0.6%,?,-43.0%,?,10µM*
Cc1cc(C)c2nc(-c3ccccn3)cc(C(=O)NCc3ccc(S(N)(=O)=O)cc3)c2c1,-20.8%,-2.6%,-28.1%,1.3%,2.7%,1.4%
Cc1ccc([N+](=O)[O-])cc1S(=O)(=O)Nc1ccc(N2CCOCC2)cc1,-27.8%,0.0%,?,13.6%,5.6%,?
Cc1nn(-c2cc(N3CCCCCC3)ccc2[N+](=O)[O-])c(=O)c2ccccc12,?,4.0%,-31.6%[57.1 µM],0.7%,-14.3%,-7.5%
CCCn1cnc2cc(NC(=O)c3cc(OC)c(OC)c(OC)c3)ccc21,-13.7%,2.1%,-33.8%,/,0.0%,-37.1%[59 µM]
CCC(COC)Oc1cc(NCc2ccccc2)c2ncn(C(C)C)c2c1 (stereo unspecified),50.1µM*,8.8%,50.1µM*,/,-25.4%,1.4%[0.501 µM]
O=[N+]([O-])c1cccc(Nc2nc(Cl)nc(Cl)n2)c1,-28.6%,9.2%,89.1µM*,-27.5%,9.8%,?
CC1(C)Cc2c(C#N)c(NCc3ccco3)nc(-c3ccco3)c2CO1,-13.8%,-4.4%,-10.2%,3.55µM*,45.5%,?
COCCn1c(-c2ccc(NC(C)=O)cc2)nc2c1c(=O)[nH]c(=O)n2CC(C)C,-11.4%,/,3.5%,1.8%,-19.5%,39.7%
O=C(c1cccc([N+](=O)[O-])c1)n1nc(-c2ccccc2)nc1NCc1ccccc1,?,2.7%,-6.9%,3.3%,-11.7%,44.7µM*
COc1ccc(NC(=O)N2CCCC3(CCN(S(=O)(=O)c4ccccc4)CC3)C2)cc1,/,/,/,21.8%,/,3.9%[12.7 µM]
CN(C)NC(=S)Nc1cccc(Cl)c1,-19.6%,4.7%,-3.6%,12.9%,14.8%,-4.1%
O=C(O)/C(=C\c1ccc(Cl)c([N+](=O)[O-])c1)c1ccc(S(=O)(=O)N2CCCCC2)s1,?,7.1%,?,44.7µM*,-1.5%,44.7µM*
COc1ccc(-c2ccc(OC)c(C3C4C=CCCC4(C)C(=O)N3Cc3ccccc3)c2)cc1OC (stereo unspecified),?,15.0%,/,?,-11.2%,/
CC(C)CCNC(=O)C1CCC(CNS(=O)(=O)c2ccc(Cl)cc2)CC1 (stereo unspecified),-12.0%,/,9.7%,-2.7%,20.2%,36.2%
Cc1ccc(S(=O)(=O)N(C)CC(=O)Nc2cccnc2)cc1,-6.4%,1.9%,2.0%,15.1%,6.8%,24.3%
O=C(O)CC[C@H](NC(=O)c1ccccc1C(=O)O)C(=O)O,/,5.7%[56.1 µM],/,/,/,28.7%[12.7 µM]
COc1ccc(/C(C)=N/NC(=O)c2nnn(-c3nonc3N)c2-c2cccs2)cc1,-6.8%,0.3%,0.2%,16.1%,27.3%,46.3%
CCOC(=O)N1CCN(C(=O)C(CC(C)C)NS(=O)(=O)c2ccc(C)cc2)CC1 (stereo unspecified),-11.7%,0.2%,0.0%,/,26.8%,9.1%[59 µM]
COc1ccc(C(=O)CSc2nnc(NC(=O)C3CC(=O)N(c4ccccc4C)C3)s2)cc1 (stereo unspecified),-10.6%,7.9%,4.9%,-14.3%,8.3%,35.5µM*
c1ccc(C2=NNC(=NCc3ccc4c(c3)OCO4)SC2)cc1,-27.2%,5.5%,-37.3%,-14.4%,5.7%,39.8µM*
CCCCOc1ccc(CNC(=O)c2cnc3sc(N4CCOCC4)nn3c2=O)cc1,-12.3%,7.1%,2.2%,/,77.1%,4.6%[59 µM]
SMILES,JMJD2A Tudor,TDP1 block,BAZ2B block,Sfp PPTase inh,HP1b chromo inh,G9a inh
COc1ccc(NC(=O)CCCS(=O)(=O)c2nc(-c3ccc(OC)c(OC)c3)cc(C(F)(F)F)n2)cc1OC,-14.3%,5.9%,-4.0%,/,36.5%,15.8µM*
COc1ccc(C2Nc3ccccc3C(=O)N2Cc2ccncc2)cc1COc1ccc(NC(C)=O)cc1 (stereo unspecified),79.4µM*,13.7%,/,/,/,/
NC(=NCCCCCCN=C(N)/N=C(\N)Nc1ccc(Cl)cc1)/N=C(\N)Nc1ccc(Cl)cc1,-31.7%,8.5%,-28.1%,28.2µM*!,23.2%,14.1µM*!
COc1ccc(OC)c(C2=Nn3c(nnc3-c3cccc(OC)c3OC)SC2)c1,-15.9%,10.3%,/,29.5%,/,/
COCCCNC(=O)C1CCN(c2nnc(-n3cccc3CNc3ccc(C)cc3)s2)CC1,-16.7%,7.8%,?,/,12.8%,-4.6%[59 µM]
CCCC1CCc2c(sc(N)c2C(N)=O)C1 (stereo unspecified),?,4.0%,?,?,?,31.6µM*
COc1ccc(N=C2SC(CC(=O)Nc3ccccc3)C(=O)N2Cc2ccccn2)cc1 (stereo unspecified),-33.3%,11.8%,?,-14.2%,26.7%,50.1µM*
COc1ccccc1OCC(=O)Nc1cc2c(cc1C(=O)O)OCCCO2,79.4µM*,2.9%,-19.7%,79.4µM*,47.7%,7.94µM*
Cc1cc(S(=O)(=O)N2CCOCC2)ccc1F,79.4µM*,-4.3%,-4.8%,3.0%,?,-1.8%[59 µM]
C#CCOCCOCCOCCNc1nc(N2CCN(C(=O)[C@H]([C@@H](C)CC)n3cc(CCCCN)nn3)CC2)nc(N2CCN(C(=O)[C@H](C)n3cc(CCC(=O)O)nn3)CC2)n1,-20.1%,-2.6%,?,?,6.8%,79.4µM*
COc1ccc(CCN(C)C(=O)c2ccc3c(=O)n4c(nc3c2)CCCCC4)cc1OC,-5.4%,2.0%,/,/,23.4%,/
CCc1ccc2[nH]c(=O)c(C3C(C#N)=C(N)Oc4c3ccc3cccnc43)cc2c1 (stereo unspecified),?,9.8%,?,-26.0%,12.5%,-4.0%[59 µM]
COc1ccc(C(=O)N2c3nc(-c4ccco4)nn3C3(CCCCC3)[C@@H]3CCCC[C@@H]32)cc1OC,-29.5%,2.6%,?,/,14.9%,-34.8%[59 µM]
